Experimental findings from PubChem BioAssay (NCATS) are described below.

Values without a mark were called inactive. Results filed as inconclusive are left out. The source made the active and inactive calls. Unless noted, the call rests on the fitted dose curve; in most records, active means well fitted curve in either direction with a large enough effect (not every such curve was filed as active); inconclusive means small, poorly fitted or top-dose-only effect, or another doubt; inactive means flat fitted curve, though single readings scatter.

The target of test [1] is Lysosomal acid glucosylceramidase (Homo sapiens) (UniProt P04062). As to the kind of experiment: Glucocerebrosidase-p2 (AID 348; in the data active means potency below about 10 µM; further: potency means the concentration at half of the fitted maximal effect). The settings on record: purified GBA, blue fluorogenic substrate, 40 min. An outline of the steps: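 Normal human glucocerebrosidase (0.2 nM) with blue fluorogenic substrate (80 uM final) in citrate/phosphate pH 5.9 with 10mM sodium taurocholate, 0.01% tween-20; 40 min RT, NaOH/glycine stop; fluorescence Ex 365/Em 440; AC50 from a titration from 0.6 nM upwards.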
Chain of Lysosomal acid glucosylceramidase (Homo sapiens) (P04062 whole entry, looked up): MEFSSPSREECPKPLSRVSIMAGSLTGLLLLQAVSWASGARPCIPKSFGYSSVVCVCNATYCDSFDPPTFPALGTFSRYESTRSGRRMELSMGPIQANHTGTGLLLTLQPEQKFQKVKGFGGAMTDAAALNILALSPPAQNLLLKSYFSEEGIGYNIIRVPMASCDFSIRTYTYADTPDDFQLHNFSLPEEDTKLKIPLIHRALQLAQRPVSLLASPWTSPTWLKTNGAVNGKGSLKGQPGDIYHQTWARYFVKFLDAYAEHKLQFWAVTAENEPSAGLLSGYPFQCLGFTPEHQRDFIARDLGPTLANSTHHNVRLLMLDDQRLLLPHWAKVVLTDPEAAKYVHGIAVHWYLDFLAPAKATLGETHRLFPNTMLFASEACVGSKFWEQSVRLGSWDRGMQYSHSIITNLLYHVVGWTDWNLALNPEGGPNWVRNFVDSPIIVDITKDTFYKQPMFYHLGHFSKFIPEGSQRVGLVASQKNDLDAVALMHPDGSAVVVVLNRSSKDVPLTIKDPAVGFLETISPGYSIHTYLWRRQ

A short description of test [2]: AP1 Signaling Pathway (AID 357). Further: on the % scale 0 is the no-effect control and ±100 the full control effect. The conditions noted are these: ME-180 AP-1-bla reporter, EGF-induced, beta-lactamase ratio, 5 h; at 7.69 µM (top of the series) unless noted. The method, boiled down: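 ME-180 cells with beta-lactamase reporter under AP-1 response element, stimulated with EC50 EGF; compounds tested in titration series, 5 h at 37 °C. CCF4 substrate added 2.5 h at room temperature; 460/530 nm emission ratio gave %activity and AC50.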

Test [3] deals with Cytochrome P450 1A2 (Homo sapiens) (UniProt P05177). In words: p450-cyp1a2 (AID 410; calls by dose curve; further: potency means the concentration at half of the fitted maximal effect;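 on activity change, negative = inhibition: -100% = full effect of reference inhibitor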). The settings on record: recombinant CYP1A2, luciferin-ME demethylation, luminescence; series mostly up to 57 µM. The method, boiled down: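 O-Demethylation of luciferin 6' methyl ether by human CYP1A2 is monitored as luciferase luminescence. Substrate sits at Km (100uM); enzyme is 20nM. Values are scaled to 57 uM furafylline as maximal inhibition.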
Chain of Cytochrome P450 1A2 (Homo sapiens) (P05177 whole entry, looked up): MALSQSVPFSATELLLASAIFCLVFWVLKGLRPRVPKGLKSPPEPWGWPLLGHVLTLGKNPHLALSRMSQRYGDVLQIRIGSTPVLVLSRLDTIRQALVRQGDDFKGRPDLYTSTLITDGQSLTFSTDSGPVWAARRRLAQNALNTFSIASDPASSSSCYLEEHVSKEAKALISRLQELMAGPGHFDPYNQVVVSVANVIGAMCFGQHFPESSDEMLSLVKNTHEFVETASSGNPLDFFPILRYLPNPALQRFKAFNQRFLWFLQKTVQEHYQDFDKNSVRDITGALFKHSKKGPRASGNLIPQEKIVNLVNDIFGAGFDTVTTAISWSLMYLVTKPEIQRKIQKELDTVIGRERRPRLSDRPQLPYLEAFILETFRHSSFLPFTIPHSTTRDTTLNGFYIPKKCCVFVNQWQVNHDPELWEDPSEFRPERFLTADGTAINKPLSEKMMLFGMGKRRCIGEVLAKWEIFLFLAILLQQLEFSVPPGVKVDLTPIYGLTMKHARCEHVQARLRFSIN

A short description of test [4]: Stat Signaling Pathway (AID 446).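 Further: ME-180 cervical cancer cells given 40 pM IL-6 alongside compound; SIE-controlled beta-lactamase reporter measured as 460/530 nm FRET emission ratio; on the % scale 0 is the no-effect control and ±100 the full control effect.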 The settings on record: ME-180 (cervical carcinoma) SIE beta-lactamase reporter, IL-6 stimulated, 5 h; at 7.69 µM (top of the series) unless noted. An outline of the steps:
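Normalization used AC90 stimulation (300 pM IL-6) and AC90 inhibition (125 nM pan-JAK inhibitor at 40 pM IL-6). The underlying signal is SIE-driven beta-lactamase in ME-180 cells after 5 h IL-6 exposure with compound.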

For test [5], the target named is Glucocorticoid receptor (Homo sapiens) (UniProt P04150). As to the kind of experiment: GR-EFC Redistribution (AID 451; calls by dose curve; further: potency means the concentration at half of the fitted maximal effect). The settings on record: CHO-K1 GR-EFC translocation, beta-gal luminescence, 2 h. The method, boiled down:
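CHO-K1 cells expressing nuclear EA and GR-ED fragments of b-gal; compounds titrated up to 46 uM final, 2 h at 37 C. GR nuclear translocation read as complemented b-gal luminescence after 1 h RT detection.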

Test [6] addresses Mitogen-activated protein kinase 10 (Mus musculus) (UniProt Q61831). As to the kind of experiment: JNK3 AlphaScreen Assay (AID 530).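 Further: kinase came from lysate of stimulated human HepG2 cells; signal reports phosphorylation of biotinylated GST-cJun 1-79 at Ser73 with 10 µM ATP; on the % scale 0 is the no-effect control and ±100 the full control effect.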 The conditions noted are these: JNK3 lysate, c-Jun phosphorylation; series mostly up to 57.1 µM. An outline of the steps: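 Activity was read by AlphaScreen after JNK3-containing HepG2 lysate (cytokine pre-activated) phosphorylated biotinylated GST-cJun with 10 uM ATP at room temperature. Phospho-Ser73 cJun antibody with Protein-A acceptor beads provided detection.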
Background: In Alpha technology, singlet oxygen from a donor bead excites a nearby acceptor bead.

The target of test [7] is 3',5'-cyclic-AMP phosphodiesterase 4B (Homo sapiens) (UniProt Q07343). In words: qHTS Assay for Inhibitors of PDE-IV (AID 607; active means well fitted activation curve with a large enough effect in the main read-out, with a control signal flat, not every such curve was filed as active; further: % of control where 0% means no effect). The conditions noted are these: HEK293 ACTOne CNG channel cells, membrane potential fluorescence; series mostly up to 22.9 µM. An outline of the steps:
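HEK293 ACTOne cells with CNG channel (1000/well), endogenous PDE4; membrane potential dye, compounds up to 22.9 uM final. Fluorescence Ex 535/Em 590; RO 20-1724 (100 uM final) as reference.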
In general terms: In qHTS, concentration-response curves come from the screen itself.

The target in test [8] is Cytochrome P450 3A4 (Homo sapiens) (UniProt P08684). In words: qHTS Assay for Activators of Cytochrome P450 3A4 (AID 885; active means well fitted curve in the direction sought with a large enough effect; an effect the other way counts as inactive or inconclusive; further: nearly all actives have a fitted effect of over 65% in size). The settings on record: recombinant CYP3A4, Luciferin-PPXE luminescence, 60 min; series mostly up to 57.1 µM. An outline of the steps:
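Human CYP3A4 dealkylates Luciferin-PPXE to luciferin, which luciferase detection converts to light. Substrate was at its KM (25uM), buffer 200mM KPO4, reaction 60 min at RT.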

Test [9] can be described thus: Primary qHTS for small molecule stabilizers of the endoplasmic reticulum resident proteome: Secreted ER Calcium Modulated Protein (SERCaMP) assay (AID 1508630; active means well fitted curve in the direction sought with a large enough effect; an effect the other way counts as inactive or inconclusive; further: on the % scale 0 is the no-effect control and ±100 the full control effect). The conditions noted are these: SH-SY5Y GLuc-SERCaMP (Gaussia luciferase released on ER calcium loss) secretion, thapsigargin, luminescence; series mostly up to 38.4 µM. The method, boiled down: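 The SH-SY5Y reporter protocol was run at 3 concentrations up to 38.3 uM (primary) or 11 concentrations (follow-up): 16 h compound, 100 nM thapsigargin for 4 h, then extracellular luciferase luminescence.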

Test [10] addresses Cytochrome P450 2D6 (Homo sapiens) (UniProt P10635). In words: qHTS Assay for Inhibitors and Substrates of Cytochrome P450 2D6 (AID 891; active means well fitted curve in the direction sought with a large enough effect; an effect the other way counts as inactive or inconclusive; further: nearly all actives have a fitted effect of over 60% in size; further: potency means the concentration at half of the fitted maximal effect). The settings on record: recombinant CYP2D6, luciferin-ME EGE luminescence; series mostly up to 57.1 µM. An outline of the steps:
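Luminescent read-out of luciferin formed by 5 nM human CYP2D6 demethylating 30 uM Luciferin-ME EGE (Km level) over 60 min at room temperature after NADPH regeneration addition. Data normalized to full inhibition by 1.43 uM quinidine.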

For test [11], the target named is Cytochrome P450 3A4 (Homo sapiens) (UniProt P08684). In words: qHTS Assay for Inhibitors and Substrates of Cytochrome P450 3A4 (AID 884; active means well fitted curve in the direction sought with a large enough effect; an effect the other way counts as inactive or inconclusive; further: potency means the concentration at half of the fitted maximal effect; nearly all actives have a fitted effect of over 50% in size). The settings on record: recombinant CYP3A4, Luciferin-PPXE luminescence; series mostly up to 57.1 µM. The method, boiled down:
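Luminescent readout of luciferin produced by CYP3A4 (20 nM) dealkylation of Luciferin-PPXE, 25 uM (its KM). NADPH-driven reaction ran 60 min at RT after 10 min compound preincubation; data scaled to 57 uM ketoconazole as 100% inhibition.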

Test [12] addresses Cytochrome P450 2C19 (Homo sapiens) (UniProt P33261). In words: qHTS Assay for Inhibitors and Substrates of Cytochrome P450 2C19 (AID 899; active means well fitted curve in the direction sought with a large enough effect; an effect the other way counts as inactive or inconclusive; further: nearly all actives have a fitted effect of over 60% in size; further: potency means the concentration at half of the fitted maximal effect). The settings on record: recombinant CYP2C19, luciferin-H EGE luminescence; series mostly up to 57.1 µM. The method, boiled down:
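Luminescent read-out of luciferin formed from Luciferin-H EGE (10uM, equal to KM). Enzyme 5nM in 50mM KPO4; compound added, 10 min at 37C, then NADPH regenerating system for 60 min at 37C. Full inhibition defined by 57uM ketoconazole.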

Test [13] has as its target Glucocorticoid receptor (Homo sapiens) (UniProt P04150). As to the kind of experiment: GR-GFP Redistribution (AID 450;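 active means compounds whose dose series gives a full or clear partial fitted curve of increased nuclear translocation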; further: potency means the concentration at half of the fitted maximal effect). The settings on record: U2OS GR-GFP nuclear translocation, laser cytometry, 2 h.
Test [14] has as its target Cytochrome P450 2C9 (Homo sapiens) (UniProt P11712). In words: qHTS Assay for Inhibitors and Substrates of Cytochrome P450 2C9 (AID 883; active means well fitted curve in the direction sought with a large enough effect; an effect the other way counts as inactive or inconclusive; further: potency means the concentration at half of the fitted maximal effect; nearly all actives have a fitted effect of over 60% in size). The settings on record: recombinant CYP2C9, luciferin-H luminescence, 60 min; series mostly up to 57.1 µM. The method, boiled down:
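10nM CYP2C9 + 100uM Luciferin-H (=KM), 25mM KPO4; cpd 10 min 37C; NADPH regen, 60 min 37C; stop/detect with P450 Glo-Buffer 20 min; luminescence. Norm. to 57uM sulphaphenazole as full inhibition.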

Chain of Glucocorticoid receptor (Homo sapiens) (P04150 whole entry, looked up, the tested form may be a part): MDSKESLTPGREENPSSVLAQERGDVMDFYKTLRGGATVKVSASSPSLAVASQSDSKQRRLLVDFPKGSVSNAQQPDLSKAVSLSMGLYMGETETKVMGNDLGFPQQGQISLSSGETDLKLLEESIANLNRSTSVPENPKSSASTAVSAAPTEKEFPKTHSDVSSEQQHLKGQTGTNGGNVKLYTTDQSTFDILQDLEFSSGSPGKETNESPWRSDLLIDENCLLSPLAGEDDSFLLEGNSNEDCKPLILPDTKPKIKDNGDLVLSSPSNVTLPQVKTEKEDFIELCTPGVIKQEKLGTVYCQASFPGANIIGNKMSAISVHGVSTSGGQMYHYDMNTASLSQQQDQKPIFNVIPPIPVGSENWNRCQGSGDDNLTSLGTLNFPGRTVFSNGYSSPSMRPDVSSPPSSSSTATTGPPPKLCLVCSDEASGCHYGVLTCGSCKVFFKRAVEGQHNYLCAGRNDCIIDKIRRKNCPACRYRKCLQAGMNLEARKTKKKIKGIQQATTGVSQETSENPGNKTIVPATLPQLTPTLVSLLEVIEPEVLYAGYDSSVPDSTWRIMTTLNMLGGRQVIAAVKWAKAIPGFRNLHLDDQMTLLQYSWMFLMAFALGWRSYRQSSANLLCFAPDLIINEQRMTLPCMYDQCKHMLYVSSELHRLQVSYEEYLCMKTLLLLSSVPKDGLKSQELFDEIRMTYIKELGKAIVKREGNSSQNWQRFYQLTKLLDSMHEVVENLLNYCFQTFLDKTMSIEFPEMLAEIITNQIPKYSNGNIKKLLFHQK
Chain of Cytochrome P450 3A4 (Homo sapiens) (P08684 whole entry, looked up): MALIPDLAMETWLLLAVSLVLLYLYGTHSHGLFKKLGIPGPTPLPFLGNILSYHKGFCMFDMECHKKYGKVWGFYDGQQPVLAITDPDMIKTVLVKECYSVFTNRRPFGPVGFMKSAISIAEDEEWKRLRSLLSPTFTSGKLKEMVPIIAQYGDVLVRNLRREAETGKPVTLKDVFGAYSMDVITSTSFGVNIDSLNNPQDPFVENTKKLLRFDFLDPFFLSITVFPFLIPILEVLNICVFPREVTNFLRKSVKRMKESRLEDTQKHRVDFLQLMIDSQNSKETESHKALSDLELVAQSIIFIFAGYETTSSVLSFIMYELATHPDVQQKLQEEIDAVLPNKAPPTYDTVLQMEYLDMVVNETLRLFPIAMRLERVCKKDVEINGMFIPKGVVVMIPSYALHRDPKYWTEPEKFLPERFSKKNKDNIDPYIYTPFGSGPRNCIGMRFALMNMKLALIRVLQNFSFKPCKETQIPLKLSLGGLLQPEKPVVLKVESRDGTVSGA
Chain of 3',5'-cyclic-AMP phosphodiesterase 4B (Homo sapiens) (Q07343 whole entry, looked up): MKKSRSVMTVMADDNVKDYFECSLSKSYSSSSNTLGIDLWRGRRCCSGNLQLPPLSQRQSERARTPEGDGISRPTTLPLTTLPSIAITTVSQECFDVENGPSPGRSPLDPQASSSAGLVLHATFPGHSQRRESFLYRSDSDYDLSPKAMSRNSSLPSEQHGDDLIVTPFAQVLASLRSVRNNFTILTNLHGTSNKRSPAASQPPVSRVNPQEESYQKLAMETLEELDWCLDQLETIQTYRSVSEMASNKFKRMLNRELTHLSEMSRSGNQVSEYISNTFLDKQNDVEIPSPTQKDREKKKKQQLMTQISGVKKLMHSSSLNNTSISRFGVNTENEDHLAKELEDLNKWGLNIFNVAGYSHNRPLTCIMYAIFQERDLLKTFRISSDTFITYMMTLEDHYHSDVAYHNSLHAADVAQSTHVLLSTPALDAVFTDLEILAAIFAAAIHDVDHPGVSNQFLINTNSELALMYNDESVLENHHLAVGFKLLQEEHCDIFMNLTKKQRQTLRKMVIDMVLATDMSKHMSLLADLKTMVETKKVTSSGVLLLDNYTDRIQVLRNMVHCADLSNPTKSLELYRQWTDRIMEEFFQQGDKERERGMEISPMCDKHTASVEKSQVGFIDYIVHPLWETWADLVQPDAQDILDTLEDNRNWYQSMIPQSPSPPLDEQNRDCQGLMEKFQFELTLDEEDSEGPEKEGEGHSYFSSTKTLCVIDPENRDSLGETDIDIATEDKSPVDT
Chain of Cytochrome P450 2D6 (Homo sapiens) (P10635 whole entry, looked up): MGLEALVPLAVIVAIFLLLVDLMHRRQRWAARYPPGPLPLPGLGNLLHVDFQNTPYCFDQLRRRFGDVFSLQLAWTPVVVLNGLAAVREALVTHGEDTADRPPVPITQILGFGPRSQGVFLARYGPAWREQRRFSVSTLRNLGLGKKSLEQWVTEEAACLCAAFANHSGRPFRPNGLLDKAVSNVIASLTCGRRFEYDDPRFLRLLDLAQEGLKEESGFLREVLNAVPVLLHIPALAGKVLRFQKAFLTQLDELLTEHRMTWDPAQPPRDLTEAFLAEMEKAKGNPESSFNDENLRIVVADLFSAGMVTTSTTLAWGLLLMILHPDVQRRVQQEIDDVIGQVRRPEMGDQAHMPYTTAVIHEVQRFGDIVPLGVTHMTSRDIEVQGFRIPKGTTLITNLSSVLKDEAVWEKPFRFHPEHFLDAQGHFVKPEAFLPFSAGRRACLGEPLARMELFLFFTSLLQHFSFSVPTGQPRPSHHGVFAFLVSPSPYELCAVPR
Chain of Cytochrome P450 2C19 (Homo sapiens) (P33261 whole entry, looked up): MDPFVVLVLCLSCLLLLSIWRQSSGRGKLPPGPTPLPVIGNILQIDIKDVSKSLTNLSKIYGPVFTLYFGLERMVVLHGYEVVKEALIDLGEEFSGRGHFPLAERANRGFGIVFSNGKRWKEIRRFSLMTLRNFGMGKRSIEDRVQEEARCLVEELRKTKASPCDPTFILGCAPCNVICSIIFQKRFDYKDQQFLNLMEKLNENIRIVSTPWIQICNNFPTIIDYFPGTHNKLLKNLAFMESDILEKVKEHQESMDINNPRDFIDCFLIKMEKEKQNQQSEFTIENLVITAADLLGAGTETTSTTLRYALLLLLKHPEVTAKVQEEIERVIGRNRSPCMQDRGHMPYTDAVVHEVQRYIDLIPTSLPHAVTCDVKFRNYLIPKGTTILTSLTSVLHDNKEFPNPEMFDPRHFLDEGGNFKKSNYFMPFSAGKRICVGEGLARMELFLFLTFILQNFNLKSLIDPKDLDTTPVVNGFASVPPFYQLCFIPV
Chain of Cytochrome P450 2C9 (Homo sapiens) (P11712 whole entry, looked up): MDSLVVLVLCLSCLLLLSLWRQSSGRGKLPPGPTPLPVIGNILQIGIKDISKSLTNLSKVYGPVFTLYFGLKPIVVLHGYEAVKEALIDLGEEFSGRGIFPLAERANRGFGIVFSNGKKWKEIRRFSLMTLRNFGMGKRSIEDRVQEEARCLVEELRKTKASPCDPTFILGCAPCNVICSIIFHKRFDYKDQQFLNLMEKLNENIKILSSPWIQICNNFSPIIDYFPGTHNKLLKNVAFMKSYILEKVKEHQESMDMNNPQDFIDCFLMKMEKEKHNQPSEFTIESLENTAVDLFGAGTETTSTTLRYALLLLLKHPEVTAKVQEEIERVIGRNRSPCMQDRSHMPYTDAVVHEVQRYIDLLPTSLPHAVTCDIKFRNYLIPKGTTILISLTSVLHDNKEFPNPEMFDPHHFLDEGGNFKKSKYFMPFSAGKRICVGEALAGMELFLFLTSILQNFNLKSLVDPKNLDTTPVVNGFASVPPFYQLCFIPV

Regarding `O=C(c1cc(C(F)(F)F)cc(C(F)(F)F)c1)N1CCC2(CCCN(Cc3ccncc3)C2)CC1`, the Potency in test [1] was > 11.4 µM; in [5] it was > 46 µM. Besides, the activity change, negative = inhibition in [2] was 7.96%. Further, the Potency result in test [3], in test [6], in test [7] and in [8] was “inactive” throughout. The activity, negative = inhibition in test [4] is -3.11%. In addition, the outcome in test [9] was inactive.

Consider `O=C(c1cnccn1)N1CCC2(CCCN(Cc3nccs3)C2)CC1`, for which the Potency is > 11.4 µM in test [1], 15.8 µM (active) in [3], > 46 µM in test [5] and 7.94 µM (active) in test [10]. Moreover, in test [2], the activity change, negative = inhibition is -20.7%. Further, in [4], the activity, negative = inhibition is -4.76%. For the same compound, the Potency result in test [6], in test [7] and in test [8] was “inactive” each time. In test [9], the result was inactive.

As for `O=S(=O)(c1ccccc1)N1CCC2(CCN(Cc3ccncc3)CC2)CC1`, the Potency in test [1] was > 11.4 µM; in [5], > 46 µM; in test [11], 3.98 µM (active). For the same compound, the activity change, negative = inhibition in test [2] was -0.758%. In addition, the Potency entry in test [3], in [6], in test [7] and in test [8] was “inactive” throughout. Besides, the activity, negative = inhibition in test [4] is 7.32%. For the same compound, in test [9], the result was inactive.

For `O=C(c1csnn1)N1CCC2(CC1)CCN(c1ccccn1)CC2`, the Potency is > 11.4 µM in [1] and 25.1 µM (active) in test [3]. Further, in [2], the activity change, negative = inhibition is 15.4%. For the same compound, in test [4], the activity, negative = inhibition is 4.86%. Further, the Potency result in test [6] and in test [7] was “inactive” throughout. Further, the outcome in test [9] was inactive.

For `COc1ccccc1CN1CC2(CCN(S(=O)(=O)c3ccccc3)CC2)C1`, the figures for the Potency in [1] and in test [5] were > 11.4 µM and > 46 µM, respectively. In test [2], the activity change, negative = inhibition is 18.5%. Moreover, the Potency entry in test [3], in [6], in [7], in test [8], in test [10] and in [12] was “inactive” in each case. Further, the activity, negative = inhibition in [4] was 7.2%. Moreover, in test [9], the outcome was inactive.

Take `COc1ccc(C(=O)N2CCC[C@@]3(CCN(Cc4ccccc4)C3)C2)cc1`: the Potency in test [1] is > 11.4 µM; in test [3], 12.6 µM (active); in [5], > 46 µM; in [10], 7.94 µM (active). Also, in test [2], the activity change, negative = inhibition was 13%. For the same compound, the activity, negative = inhibition in test [4] is -4.24%. Further, the Potency entry in [6], in [7] and in test [8] was “inactive” in each case. Besides, in test [9], the result was inactive.

As to `O=c1c(-c2cccc(Cl)c2)nc2cncnc2n1Cc1ccccc1Cl`, the Potency in test [1] is > 11.4 µM; in [3], 2 µM (active); in [13], > 9.22 µM; in test [5], > 46 µM; in test [14], 3.98 µM (active); in test [12], 5.01 µM (active). In [2], the activity change, negative = inhibition is 15.6%. Also, the activity, negative = inhibition in test [4] is -2.1%. Moreover, the Potency entry in test [6] and in test [8] was “inactive” throughout. Further, in test [9], the outcome was inactive.
